{"source": "PubChem BioAssay (NCI)", "note": "The panel holds about 83,000 compounds, 20% with a hit somewhere; the sample as a whole holds those more often.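 Compound tested at a single concentration for 48 hours in 96-well plates; a percent growth value below 10 was scored as active.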 Calls of active or inactive are those of the source."}
{"system": "MDA-MB-468 breast", "test": "NCI-60 one-dose screen, 48 h (100 = growth as untreated, 0 = no growth, -100 = all killed)", "details": "10 µM unless noted"}
{"compound": "CC1=C(C(=O)Nc2ccccc2)C(c2ccc3c(c2)OCO3)NC(=S)N1", "note": "(centres undefined)", "growth": "108% (inactive)"}
{"compound": "CC[N+](CC)=c1ccc2nc3c(cc(N)c4ccccc43)oc-2c1", "growth": "-5.04% (active)"}
{"compound": "COc1ccccc1/C=C1\\COc2ccc(O)c(O)c2C1=O", "growth": "12.6% (inactive)"}
{"compound": "COC(=O)c1cc2c(n1Cc1ccccc1)-c1oncc1CCC2", "growth": "63.5% (inactive)"}
{"compound": "O=S(=O)(Nc1ncccn1)c1ccc(NC2Nc3nc4ccccc4nc3S2)cc1", "note": "(centres undefined)", "growth": "95.5% (inactive)"}
{"compound": "COc1cc(C(=O)N(C(C)C)C2CCCCC2)cc(OC)c1OC", "growth": "89.8% (inactive)"}
{"compound": "O=C(Nc1ccc(-n2cc(-c3ccncc3)c(-c3ccc(O)c(Cl)c3)n2)cc1)c1ccc(Cl)c(C(F)(F)F)c1", "growth": "27.5% (inactive)"}
{"compound": "Nc1c(C(=O)Nc2cccc(C(F)(F)F)c2)sc2nc3c(cc12)CCCCC3", "growth": "-9.93% (active)"}
{"compound": "CCCOc1cc2ccccc2cc1C(=O)Nc1nc(N)c2c(ccc3nccc32)[nH]1", "growth": "-64.7% (active)"}
{"compound": "O=C(O)c1cn(C2CC2)c2cc(N3CCN(C(=O)Nc4nc(-c5ccccc5)cs4)CC3)c(F)cc2c1=O", "growth": "27.1% (inactive)"}
{"compound": "COc1cccc(-c2nn(-c3ccccc3)cc2-c2ccnc(NCCCNS(=O)(=O)c3ccc(C(F)(F)F)cc3)c2)c1", "growth": "-9.51% (active)"}
{"compound": "ClC(Cl)c1nc(-c2ccco2)n2nc(-c3ccccc3)cc2n1", "growth": "-54.2% (active)"}
{"compound": "O=C(Nc1ccsc1C(=O)NC1CCCCC1)c1ccc(F)cc1", "growth": "101% (inactive)"}
{"compound": "Cn1cc(-c2nnc(N)nc2-c2c[nH]c3ccc(F)cc23)c2cc(F)ccc21", "growth": "-15.1% (active)"}
